Experimental data from PubChem BioAssay AID1159580 (chemical genetic matrix, 2015).
The campaign covered roughly 5,500 compounds. About 2,000 (36%) were called active. Inconclusive results (about 18%) are left out. Cut-off read from the data, not from the text of the source: active = normalized growth mostly below about 0.91 (no sharp cut-off); inconclusive = no clear call, values can overlap the other calls; inactive = mostly above about 0.92. Some of the results follow.

Assay: chemical genetic growth profiling, strain panel (AID 1159580);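 note: tested at 20 µM; growth read once vehicle control cultures reached saturation at 30 °C; 1 = growth at the plate median or of vehicle wells; lower values mean less growth of the strain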
Details: growth OD

Measured: normalized growth

Cc1ccc(-c2cc(C(F)(F)F)nn2-c2ccc(S(N)(=O)=O)cc2)cc1
inactive: S. cerevisiae deletion strains, locus YJR075W, strain HOC1, hits give low values 1.02 | S. cerevisiae deletion strains, locus YKL009W, strain mrt4, hits give low values 0.965 | S. cerevisiae deletion strains, locus YKL068W, hits give low values 1 | S. cerevisiae deletion strains, locus YKL085W, strain MDH1 (second series), hits give low values 1 | S. cerevisiae deletion strains, locus YKL085W, strain MDH1, hits give low values 1 | S. cerevisiae deletion strains, locus YKL160W, strain elf1, hits give low values 1.03 | S. cerevisiae deletion strains, locus YKL190W, strain CNB1, hits give low values 0.999 | S. cerevisiae deletion strains, locus YKR001C, strain vps1, hits give low values 0.988 | S. cerevisiae deletion strains, locus YKR026C, strain gcn3, hits give low values 1.03 | S. cerevisiae deletion strains, locus YKR091W, strain srl3, hits give low values 1.02 | S. cerevisiae deletion strains, locus YLL001W, strain dnm1, hits give low values 1.03 | S. cerevisiae deletion strains, locus YLL026W, hits give low values 1.02 | S. cerevisiae deletion strains, locus YLL041C, strain sdh2, hits give low values 1.02 | S. cerevisiae deletion strains, locus YLR027C, strain aat2, hits give low values 1.02 | S. cerevisiae deletion strains, locus YLR039C, strain RIC1, hits give low values 0.967 | S. cerevisiae deletion strains, locus YLR058C, strain SHM2, hits give low values 0.998 | S. cerevisiae deletion strains, locus YLR102C, strain apc9, hits give low values 1.01 | S. cerevisiae deletion strains, locus YLR113W, strain HOG1, hits give low values 0.984 | S. cerevisiae deletion strains, locus YLR221C, strain rsa3, hits give low values 1.03 | S. cerevisiae deletion strains, locus YLR258W, strain gsy2, hits give low values 1.02 | S. cerevisiae deletion strains, locus YLR262C, strain YPT6 (second series), hits give low values 1.01 | S. cerevisiae deletion strains, locus YLR262C, strain YPT6, hits give low values 0.939 | S. cerevisiae deletion strains, locus YLR268W, strain sec22, hits give low values 1.08 | S. cerevisiae deletion strains, locus YLR320W, strain mms22, hits give low values 1.04 | S. cerevisiae deletion strains, locus YLR330W, strain CHS5, hits give low values 1 | S. cerevisiae deletion strains, locus YLR342W, strain FKS1 (second series), hits give low values 1.04 | S. cerevisiae deletion strains, locus YLR342W, strain FKS1, hits give low values 1.03 | S. cerevisiae deletion strains, locus YLR357W, strain rsc2, hits give low values 1.09 | S. cerevisiae deletion strains, locus YLR370C, strain arc18, hits give low values 1.03 | S. cerevisiae deletion strains, locus YLR371W, strain rom2, hits give low values 1.02 | S. cerevisiae deletion strains, locus YLR384C, strain iki3, hits give low values 1.02 | S. cerevisiae deletion strains, locus YLR418C, strain cdc73, hits give low values 1.01 | S. cerevisiae deletion strains, locus YML016C, strain PPZ1, hits give low values 0.989 | S. cerevisiae deletion strains, locus YML032C, strain rad52, hits give low values 1.05 | S. cerevisiae deletion strains, locus YML120C, strain ndi1, hits give low values 1.03 | S. cerevisiae deletion strains, locus YML124C, strain tub3, hits give low values 1.01 | S. cerevisiae deletion strains, locus YMR058W, strain fet3, hits give low values 1.03 | S. cerevisiae deletion strains, locus YMR078C, strain ctf18, hits give low values 1.02 | S. cerevisiae deletion strains, locus YMR125W, strain sto1, hits give low values 1.03 | S. cerevisiae deletion strains, locus YMR129W, hits give low values 1.02 | S. cerevisiae deletion strains, locus YMR205C, strain PFK2, hits give low values 1.04 | S. cerevisiae deletion strains, locus YMR223W, strain ubp8, hits give low values 0.999 | S. cerevisiae deletion strains, locus YMR231W, strain pep5, hits give low values 1.03 | S. cerevisiae deletion strains, locus YMR263W, strain SAP30, hits give low values 1.01 | S. cerevisiae deletion strains, locus YMR307W, strain GAS1, hits give low values 0.959 | S. cerevisiae deletion strains, locus YNL067W, strain RPL9B, hits give low values 1.02 | S. cerevisiae deletion strains, locus YNL071W, strain lat1, hits give low values 1.02 | S. cerevisiae deletion strains, locus YNL128W, strain TEP1, hits give low values 1.02 | S. cerevisiae deletion strains, locus YNL153C, strain GIM3, hits give low values 1.03 | S. cerevisiae deletion strains, locus YNL183C, strain NPR1, hits give low values 0.954 | S. cerevisiae deletion strains, locus YNL209W, strain ssb2, hits give low values 1.02 | S. cerevisiae deletion strains, locus YNL233W, strain BNI4, hits give low values 1.02 | S. cerevisiae deletion strains, locus YNL248C, strain rpa49, hits give low values 1.03 | S. cerevisiae deletion strains, locus YNL250W, strain rad50, hits give low values 1.02 | S. cerevisiae deletion strains, locus YNL271C, strain bni1, hits give low values 1.01 | S. cerevisiae deletion strains, locus YNL298W, strain CLA4, hits give low values 0.992 | S. cerevisiae deletion strains, locus YNL307C, strain MCK1, hits give low values 1 | S. cerevisiae deletion strains, locus YNL322C, strain KRE1 (second series), hits give low values 1.03 | S. cerevisiae deletion strains, locus YNL322C, strain KRE1, hits give low values 0.997 | S. cerevisiae deletion strains, locus YNR049C, strain mso1, hits give low values 1.03 | S. cerevisiae deletion strains, locus YNR052C, strain pop2, hits give low values 1.01 | S. cerevisiae deletion strains, locus YOL006C, strain TOP1, hits give low values 1 | S. cerevisiae deletion strains, locus YOL012C, strain htz1 0.962 | S. cerevisiae deletion strains, locus YOL147C, strain pex11, hits give low values 1.01 | S. cerevisiae deletion strains, locus YOR001W, strain rrp6, hits give low values 1.03 | S. cerevisiae deletion strains, locus YOR061W, strain CKA2, hits give low values 0.998 | S. cerevisiae deletion strains, locus YOR069W, strain VPS5, hits give low values 0.996 | S. cerevisiae deletion strains, locus YOR070C, strain gyp1, hits give low values 1.02 | S. cerevisiae deletion strains, locus YOR080W, strain dia2, hits give low values 1.05 | S. cerevisiae deletion strains, locus YOR083W, strain WHI5, hits give low values 1.02 | S. cerevisiae deletion strains, locus YOR106W, strain vam3, hits give low values 1.04 | S. cerevisiae deletion strains, locus YOR136W, strain idh2, hits give low values 1.01 | S. cerevisiae deletion strains, locus YOR144C, strain elg1, hits give low values 1.01 | S. cerevisiae deletion strains, locus YOR184W, strain ser1, hits give low values 1.01 | S. cerevisiae deletion strains, locus YOR231W, strain MKK1, hits give low values 0.968 | S. cerevisiae deletion strains, locus YOR265W, strain rbl2, hits give low values 1.01 | S. cerevisiae deletion strains, locus YOR270C, strain vph1, hits give low values 1.07 | S. cerevisiae deletion strains, locus YOR290C, strain snf2, hits give low values 1.03 | S. cerevisiae deletion strains, locus YOR316C, strain cot1, hits give low values 1.01 | S. cerevisiae deletion strains, locus YPL051W, strain arl3, hits give low values 1.02 | S. cerevisiae deletion strains, locus YPL055C, strain LGE1, hits give low values 0.986 | S. cerevisiae deletion strains, locus YPL078C, strain atp4, hits give low values 1.02 | S. cerevisiae deletion strains, locus YPL106C, strain sse1, hits give low values 1.04 | S. cerevisiae deletion strains, locus YPL240C, strain hsp82, hits give low values 1.02 | S. cerevisiae deletion strains, locus YPL241C, strain CIN2, hits give low values 0.995 | S. cerevisiae deletion strains, locus YPL256C, strain CLN2, hits give low values 0.96 | S. cerevisiae deletion strains, locus YPR119W, strain clb2, hits give low values 1.01 | S. cerevisiae deletion strains, locus YPR141C, strain kar3, hits give low values 1 | S. cerevisiae deletion strains, locus YPR163C, strain tif3, hits give low values 1.02 | S. cerevisiae deletion strains, locus YPR167C, strain met16, hits give low values 1.01 | S. cerevisiae deletion strains, strain wtn01, hits give low values 1.03 | S. cerevisiae strains, strain wild type, hits give low values 0.996
